The full data set covers some 7,900 targets. This sample favours those with a hit. About 0.6% of all pairs of compound and target were hits. Unmarked numbers belong to inactive results.
Experiments:
Experiment in all cases: log2 fold change, soluble protein after heating vs DMSO (PISA); higher = thermal stabilisation; K562 cells, 10 uM, 30 min; active = over 0.2 and 3.5 SD of the protein, either way, in both replicates (recomputed)
erlotinib = compound: C#Cc1cccc(Nc2ncnc3cc(OCCOC)c(OCCOC)cc23)c1 [erlotinib]
Outline: (§1)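 K562 cells (2×10^6 cells/mL) were treated with 10 μM compound for 30 min, and aliquots were heated for 3 min over 48°C-58°C. Pooled aliquots were extracted in PBS with 0.5% NP-40 at 4°C, and the supernatant after 21,000xg for 90 min was measured by TMTpro 16plex LC-MS/MS with channel sums equalised. Reported thermal stability, relative to control samples and from duplicates, is a log2 fold change.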

[1] = compound: C/C(=N\NC(=O)C1=CC(=CC=C1)S(=O)(=O)N2CCOCC2)/C3=C(C=CC(=C3)Cl)O
Outline: as §1

[2] = compound: C1=CC(=C(C=C1Cl)C2=NC3=NC=CN=C3C(=N2)NC4=CC=NC=C4)F
Outline: as §1

[3] = compound: C1=CC(=CC=C1C2=NC3=C(N2)C=C(C=C3)C(=O)N)OC4=CC=C(C=C4)Cl
Outline: as §1

[4] = compound: C1=CC2=C(C=CC(=C2)/C=C\3/C(=O)NC(=NCC4=CC=CS4)S3)N=C1
Outline: as §1

[5] = compound: C1=CC2=NC=CN=C2C=C1/C=C/3\C(=O)NC(=O)S3
Outline: as §1

[6] = compound: C1=CC=C(C=C1)C2=NC(=C(N2)C3=CC=NC=C3)C4=CC(=C(C=C4)Cl)O
Outline: as §1

[7] = compound: C1=CC=C2C(=C1)C3=NNC4=CC=CC(=C43)C2=O
Outline: as §1

[8] = compound: C1CCN(C1)C(=O)NC2=CC=CC(=C2)NC3=NC=C(C(=N3)NCCC4=CN=CN4)Br
Outline: as §1

[9] = compound: C1CN(CCC1(CC2=CC=C(C=C2)Cl)N)C3=NC=NC4=C3C=CN4
Outline: as §1

IRAK-1-4 Inhibitor I = compound: C1COCCN1CCN2C3=CC=CC=C3N=C2NC(=O)C4=CC(=CC=C4)[N+](=O)[O-] [IRAK-1-4 Inhibitor I]
Outline: as §1

ibrutinib = compound: C=CC(=O)N1CCC[C@@H](n2nc(-c3ccc(Oc4ccccc4)cc3)c3c(N)ncnc32)C1 [ibrutinib]
Outline: as §1

[10] = compound: CC(=O)c1cnc2ccc(-c3cc(Cl)c(O)c(Cl)c3)nc2c1N[C@H]1CC[C@H](CN(C)C)CC1
Outline: as §1

ralimetinib = compound: CC(C)(C)Cn1c(N)nc2ccc(-c3[nH]c(C(C)(C)C)nc3-c3ccc(F)cc3)nc21 [ralimetinib]
Outline: as §1

[11] = compound: CC(C)(O)CC(=O)NCCn1ccc2ncnc(Nc3ccc(Oc4cccc(C(F)(F)F)c4)c(Cl)c3)c21
Outline: as §1

[12] = compound: CC(C)C1=C2N=C(C=C(N2N=C1)NCC3=CC=CC=C3)NCCCCCCN
Outline: as §1

[13] = compound: CC(C)C[C@@H](C=O)NC(=O)[C@H](CC(C)C)NC(=O)[C@H](CC(C)C)NC(=O)OCc1ccccc1
Outline: as §1

pinometostat = compound: CC(C)N(C[C@H]1O[C@@H](n2cnc3c(N)ncnc32)[C@H](O)[C@@H]1O)[C@H]1C[C@@H](CCc2nc3cc(C(C)(C)C)ccc3[nH]2)C1 [pinometostat]
Outline: as §1

[14] = compound: CC1=C(C(CC(=O)N1)C2=CC=C(C=C2)C(F)(F)F)C(=O)NC3=C(C=C4C(=C3)C=NN4)F
Outline: as §1

[15] = compound: CC1=C(C2=C(C=C1)C(=O)C3=CC=CC=C3N2CCCN)C
Outline: as §1

Chain of UniProt Q6PCB7 (Q6PCB7 whole entry, looked up): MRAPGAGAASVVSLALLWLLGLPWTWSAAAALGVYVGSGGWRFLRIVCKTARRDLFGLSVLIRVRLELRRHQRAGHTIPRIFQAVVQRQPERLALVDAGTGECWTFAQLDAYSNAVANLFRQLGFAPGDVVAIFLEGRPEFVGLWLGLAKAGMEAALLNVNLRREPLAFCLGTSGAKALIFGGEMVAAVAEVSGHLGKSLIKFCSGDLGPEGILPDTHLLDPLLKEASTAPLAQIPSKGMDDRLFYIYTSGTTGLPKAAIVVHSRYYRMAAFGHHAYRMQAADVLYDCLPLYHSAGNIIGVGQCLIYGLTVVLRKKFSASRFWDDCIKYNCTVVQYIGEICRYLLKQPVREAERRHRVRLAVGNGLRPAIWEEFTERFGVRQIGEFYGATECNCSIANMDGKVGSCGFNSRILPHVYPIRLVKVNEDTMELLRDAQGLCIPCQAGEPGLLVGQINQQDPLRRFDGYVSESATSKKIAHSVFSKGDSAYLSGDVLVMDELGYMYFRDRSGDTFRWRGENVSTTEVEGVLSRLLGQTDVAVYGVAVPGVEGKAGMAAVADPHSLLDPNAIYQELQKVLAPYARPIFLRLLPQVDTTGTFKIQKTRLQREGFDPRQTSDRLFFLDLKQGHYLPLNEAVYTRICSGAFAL
Chain of UniProt Q8TCT7 (Q8TCT7 whole entry, looked up): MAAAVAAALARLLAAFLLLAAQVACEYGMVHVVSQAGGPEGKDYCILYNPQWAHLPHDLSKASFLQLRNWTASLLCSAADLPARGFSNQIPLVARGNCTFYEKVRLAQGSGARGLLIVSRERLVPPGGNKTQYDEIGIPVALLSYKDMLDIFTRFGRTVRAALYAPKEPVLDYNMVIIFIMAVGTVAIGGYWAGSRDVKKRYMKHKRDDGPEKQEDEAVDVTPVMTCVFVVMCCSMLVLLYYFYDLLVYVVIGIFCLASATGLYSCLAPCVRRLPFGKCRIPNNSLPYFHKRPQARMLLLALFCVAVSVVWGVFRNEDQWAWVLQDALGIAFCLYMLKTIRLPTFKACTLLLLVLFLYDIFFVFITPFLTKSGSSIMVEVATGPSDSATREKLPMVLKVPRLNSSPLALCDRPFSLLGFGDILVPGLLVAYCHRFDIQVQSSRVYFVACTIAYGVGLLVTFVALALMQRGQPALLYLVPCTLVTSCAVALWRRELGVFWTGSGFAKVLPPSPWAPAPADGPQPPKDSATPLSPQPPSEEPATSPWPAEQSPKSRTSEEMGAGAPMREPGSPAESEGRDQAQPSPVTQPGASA
Chain of UniProt Q6XR72 (Q6XR72 whole entry, looked up): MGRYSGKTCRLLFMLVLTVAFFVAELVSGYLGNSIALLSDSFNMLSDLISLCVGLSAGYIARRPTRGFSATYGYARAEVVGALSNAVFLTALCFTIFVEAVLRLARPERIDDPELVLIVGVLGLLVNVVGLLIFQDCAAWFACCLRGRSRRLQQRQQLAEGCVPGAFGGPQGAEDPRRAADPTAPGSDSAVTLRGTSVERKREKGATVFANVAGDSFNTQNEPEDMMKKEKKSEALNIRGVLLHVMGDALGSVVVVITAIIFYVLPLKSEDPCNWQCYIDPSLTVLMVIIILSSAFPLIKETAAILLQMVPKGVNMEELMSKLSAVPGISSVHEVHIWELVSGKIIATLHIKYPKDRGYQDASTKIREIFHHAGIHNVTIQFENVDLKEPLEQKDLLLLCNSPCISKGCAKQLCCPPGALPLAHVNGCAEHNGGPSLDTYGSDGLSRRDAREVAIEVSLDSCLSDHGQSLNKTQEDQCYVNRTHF
Chain of UniProt O00506 (O00506 whole entry, looked up): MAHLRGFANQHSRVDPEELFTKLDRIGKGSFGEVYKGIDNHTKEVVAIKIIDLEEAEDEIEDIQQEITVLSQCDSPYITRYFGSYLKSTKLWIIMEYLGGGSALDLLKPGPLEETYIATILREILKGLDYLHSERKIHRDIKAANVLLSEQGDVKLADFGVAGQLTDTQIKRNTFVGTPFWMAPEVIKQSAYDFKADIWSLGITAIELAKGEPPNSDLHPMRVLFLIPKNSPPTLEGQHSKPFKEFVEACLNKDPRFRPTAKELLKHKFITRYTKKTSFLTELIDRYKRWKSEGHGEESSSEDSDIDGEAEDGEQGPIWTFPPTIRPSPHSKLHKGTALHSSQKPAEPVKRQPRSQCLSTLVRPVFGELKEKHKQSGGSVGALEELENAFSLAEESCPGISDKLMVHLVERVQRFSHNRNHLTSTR
Chain of UniProt Q9BSF4 (Q9BSF4 whole entry, looked up): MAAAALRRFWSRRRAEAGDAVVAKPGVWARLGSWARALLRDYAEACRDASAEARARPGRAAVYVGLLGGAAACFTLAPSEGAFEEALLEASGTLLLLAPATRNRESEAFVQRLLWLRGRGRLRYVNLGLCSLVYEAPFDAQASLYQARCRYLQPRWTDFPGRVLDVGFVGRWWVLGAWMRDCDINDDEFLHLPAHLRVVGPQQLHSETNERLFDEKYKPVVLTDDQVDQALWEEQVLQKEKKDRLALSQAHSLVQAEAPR
Chain of UniProt Q9Y5W9 (Q9Y5W9 whole entry, looked up): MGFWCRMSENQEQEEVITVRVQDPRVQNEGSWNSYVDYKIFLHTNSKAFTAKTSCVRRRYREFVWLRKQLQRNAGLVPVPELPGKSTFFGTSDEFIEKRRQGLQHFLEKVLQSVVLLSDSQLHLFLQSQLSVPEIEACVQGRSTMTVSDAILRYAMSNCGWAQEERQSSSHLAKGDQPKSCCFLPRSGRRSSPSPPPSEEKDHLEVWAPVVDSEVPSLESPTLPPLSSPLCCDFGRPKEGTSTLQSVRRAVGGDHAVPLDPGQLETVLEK
Chain of UniProt Q6P1M0 (Q6P1M0 whole entry, looked up): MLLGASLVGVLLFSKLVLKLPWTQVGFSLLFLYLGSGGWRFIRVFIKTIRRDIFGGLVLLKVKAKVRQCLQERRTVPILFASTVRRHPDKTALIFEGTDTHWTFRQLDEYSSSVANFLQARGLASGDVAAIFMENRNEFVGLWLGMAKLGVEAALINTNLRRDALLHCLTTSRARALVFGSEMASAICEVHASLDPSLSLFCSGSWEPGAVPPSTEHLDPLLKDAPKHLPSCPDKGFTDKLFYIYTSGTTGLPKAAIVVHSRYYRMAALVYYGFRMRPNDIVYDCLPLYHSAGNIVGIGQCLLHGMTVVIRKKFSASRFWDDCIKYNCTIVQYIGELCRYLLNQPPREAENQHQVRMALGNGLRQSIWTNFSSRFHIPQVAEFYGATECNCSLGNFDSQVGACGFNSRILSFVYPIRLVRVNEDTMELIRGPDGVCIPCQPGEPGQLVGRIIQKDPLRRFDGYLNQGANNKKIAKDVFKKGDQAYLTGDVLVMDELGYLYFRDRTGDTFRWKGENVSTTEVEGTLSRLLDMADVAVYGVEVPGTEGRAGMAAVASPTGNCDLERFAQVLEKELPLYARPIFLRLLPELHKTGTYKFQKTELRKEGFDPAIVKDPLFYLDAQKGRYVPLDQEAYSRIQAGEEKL
Chain of UniProt Q05519 (Q05519 whole entry, looked up): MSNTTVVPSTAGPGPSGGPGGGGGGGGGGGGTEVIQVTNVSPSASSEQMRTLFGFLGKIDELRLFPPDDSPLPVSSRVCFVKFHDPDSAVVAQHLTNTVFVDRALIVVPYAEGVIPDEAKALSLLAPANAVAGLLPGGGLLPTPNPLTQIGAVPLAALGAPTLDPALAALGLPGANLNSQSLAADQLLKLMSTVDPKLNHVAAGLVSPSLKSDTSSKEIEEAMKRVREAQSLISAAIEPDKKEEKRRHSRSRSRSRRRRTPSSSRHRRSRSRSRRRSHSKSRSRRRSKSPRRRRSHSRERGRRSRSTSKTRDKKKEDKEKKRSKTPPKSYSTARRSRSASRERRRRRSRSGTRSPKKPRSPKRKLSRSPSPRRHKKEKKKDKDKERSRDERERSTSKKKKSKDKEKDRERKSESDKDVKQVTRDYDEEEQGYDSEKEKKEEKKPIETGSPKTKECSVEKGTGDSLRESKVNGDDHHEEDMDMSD
Chain of UniProt P05455 (P05455 whole entry, looked up): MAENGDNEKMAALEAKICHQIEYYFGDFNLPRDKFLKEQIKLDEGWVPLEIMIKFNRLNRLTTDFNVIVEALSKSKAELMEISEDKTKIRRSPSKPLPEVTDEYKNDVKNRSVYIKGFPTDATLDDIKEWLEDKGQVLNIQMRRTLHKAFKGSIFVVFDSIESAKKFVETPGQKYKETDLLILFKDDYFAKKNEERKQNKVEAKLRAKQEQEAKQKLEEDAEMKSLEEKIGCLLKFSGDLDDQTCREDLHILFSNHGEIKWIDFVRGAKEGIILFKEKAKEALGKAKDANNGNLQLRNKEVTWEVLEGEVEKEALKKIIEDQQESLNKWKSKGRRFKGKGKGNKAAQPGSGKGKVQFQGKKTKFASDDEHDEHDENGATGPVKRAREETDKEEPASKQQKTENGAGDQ
Chain of UniProt Q9NZD8 (Q9NZD8 whole entry, looked up): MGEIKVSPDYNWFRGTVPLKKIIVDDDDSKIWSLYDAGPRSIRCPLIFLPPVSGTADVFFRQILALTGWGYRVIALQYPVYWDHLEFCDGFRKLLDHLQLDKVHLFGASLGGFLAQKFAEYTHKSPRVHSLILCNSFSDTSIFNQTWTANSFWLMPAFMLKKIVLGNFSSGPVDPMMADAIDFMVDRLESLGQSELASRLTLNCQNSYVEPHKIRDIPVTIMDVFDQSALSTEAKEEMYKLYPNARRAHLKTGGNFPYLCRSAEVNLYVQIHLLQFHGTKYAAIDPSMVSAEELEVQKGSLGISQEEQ
Chain of UniProt P55061 (P55061 whole entry, looked up): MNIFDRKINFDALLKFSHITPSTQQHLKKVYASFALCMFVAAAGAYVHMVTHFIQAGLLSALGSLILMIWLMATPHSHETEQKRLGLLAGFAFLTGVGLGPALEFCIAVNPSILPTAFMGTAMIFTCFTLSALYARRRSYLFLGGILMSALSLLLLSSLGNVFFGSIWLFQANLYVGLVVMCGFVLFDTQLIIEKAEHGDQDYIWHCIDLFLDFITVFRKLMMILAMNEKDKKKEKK

Target	log2 fold change (erlotinib)	log2 fold change [1]	log2 fold change [2]	log2 fold change [3]	log2 fold change [4]	log2 fold change [5]	log2 fold change [6]	log2 fold change [7]	log2 fold change [8]	log2 fold change [9]	log2 fold change (IRAK-1-4 Inhibitor I)	log2 fold change (ibrutinib)	log2 fold change [10]	log2 fold change (ralimetinib)	log2 fold change [11]	log2 fold change [12]	log2 fold change [13]	log2 fold change (pinometostat)	log2 fold change [14]	log2 fold change [15]
SRSF11 (UniProt Q05519)	0.05	0.191	0.06	0.054	-0.049	-0.003	-0.026	-0.003	-0.129	-0.196	-0.116	-0.014	-0.416 (active)	0.01	-0.049	-0.255	-0.005	-0.016	-0.011	0.026
SLC30A10 (UniProt Q6XR72)	0.033	0.068	-0.06	0.001	0.077	0.008	0.025	-0.003	-0.054	0.115	0.05	-0.08	-0.019	-0.014	-0.079	0.035	-0.054	-0.032	0.035	0.12
STK25 (UniProt O00506)	0.081	0.011	0.062	-0.009	0.021	0.041	-0.025	-0.007	0.026	0.011	0.051	-0.067	0	0.015	-0.039	-0.02	0.066	0.034	-0.015	0.08
TMBIM6 isoform 2 (UniProt P55061)	-0.019	0.029	0.051	-0.062	0.067	0.076	0.019	-0.07	0.026	-0.01	0.023	0.001	0.004	-0.208	-0.437 (active)	-0.521 (active)	0.135	0.017	0.003	-0.075
SPG11 (UniProt Q96JI7)	0.586	0.148	-0.089	-0.084	0.128	-0.108	-0.275	-0.073	0.405	-0.002	-0.027	0.128	-0.065	-0.151	0.103	0.051	0.405	0.035	0.03	0.097
SPG21 (UniProt Q9NZD8)	0.014	0.075	-0.08	0.021	-0.045	0.054	0.103	0.083	-0.032	0.012	-0.042	-0.167	-0.046	0.014	0.043	-0.007	0.021	0.019	-0.062	0.072
SLC27A4 (UniProt Q6P1M0)	0.039	0.013	-0.023	0.032	0.082	-0.02	0.002	0.061	-0.017	0.062	-0.042	0.022	-0.034	0.003	0.072	-0.11	-0.044	0.039	0.047	0.104
TIMM29 (UniProt Q9BSF4)	0.028	0.042	0.049	-0.025	0.064	0.018	-0.035	-0.024	0.037	0.011	-0.202	0.024	-0.014	-0.101	0.008	0.071	-0.031	0.444 (active)	-0.004	-0.052
SPPL2B (UniProt Q8TCT7)	0.021	-0.112	-0.039	0.044	0.081	0.048	0.003	-0.072	-0.041	0.038	-0.004	0.013	-0.039	0.041	0.179	-0.086	0.101	-0.032	0.049	0.02
SLC27A1 (UniProt Q6PCB7)	-0.003	-0.053	0.055	-0.008	0.061	0	0.016	0.012	-0.411 (active)	-0.064	0.052	0.064	-0.05	0.001	0.117	-0.035	-0.04	-0.034	0.195	0.04
SNX11 (UniProt Q9Y5W9)	0.034	-0.029	0.035	0.037	-0.048	-0.028	-0.035	-0.042	-0.079	0.071	0.069	0.13	-0.062	-0.001	0.085	-0.218	0.043	-0.067	0.134	-0.101
SSB (UniProt P05455)	-0.05	0.045	0.013	0.028	-0.043	-0.014	-0.056	-0.169	-0.151	-0.03	-0.006	-0.038	-0.209	0.017	0.001	-0.038	0.011	-0.005	0.071	-0.474 (active)
